Drawing on PubChem BioAssay (NCATS), this text covers Potency for 19 molecules.

The nature of assay [1]: qHTS of pediatric cancer cell lines to identify multiple opportunities for drug repurposing: Primary screen for TC32 cells (AID 1347089). Note: nearly all actives have a fitted effect of over 60% in size. Note: potency is the fitted concentration of half-maximal effect. The procedure, abridged:
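qHTS, TC32, 48 h drug treatment, CellTiter-Glo luminescence as a proxy for metabolically active cells; primary top concentration 46 µM (MIPE 11-pt, NPC 8-pt); confirmatory 11-pt.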
In general terms: Quantitative high-throughput screening tests each substance at several concentrations.

The nature of assay [2]: qHTS of pediatric cancer cell lines to identify multiple opportunities for drug repurposing: Primary screen for DAOY cells (AID 1347090). Note: series mostly up to about 46 µM; nearly all actives have a fitted effect of over 55% in size. The method in brief:
(§1)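 Eight- or eleven-point concentration series, 48 h treatment at 37 degrees C in growth media; readout CellTiter-Glo luminescence. Potency and efficacy were taken from the concentration-response curves.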

The nature of assay [3]: qHTS of pediatric cancer cell lines to identify multiple opportunities for drug repurposing: Primary screen for SK-N-MC cells (AID 1347093). Note: potency is the fitted concentration of half-maximal effect. The method in brief:
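Metabolically active cells were quantified by ATP-dependent luminescence (CellTiter-Glo, 15 min at room temperature) following 48 h treatment. Cells had been plated at 500-1,000 per well and settled for 5 h beforehand.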

A short description of assay [4]: qHTS of pediatric cancer cell lines to identify multiple opportunities for drug repurposing: Primary screen for U-2 OS cells (AID 1347096). Note: nearly all actives have a fitted effect of over 50% in size. The method in brief: (§2)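 Cells (500-1,000/well) in growth media were settled 5 h at 37 degrees C, then given compounds for 48 h. Viability was read as CellTiter-Glo luminescence. Primary runs used MIPE at 11 points (0.78 nM-46 µM) and NPC at 8 points (0.59 nM-46 µM); follow-ups used 11 points.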

Assay [5] in a line: qHTS of pediatric cancer cell lines to identify multiple opportunities for drug repurposing: Primary screen for Saos-2 cells (AID 1347097). Note: nearly all actives have a fitted effect of over 40% in size. The procedure, abridged: (§3)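 Phenotypic viability qHTS, 48 h compound exposure, CellTiter-Glo luminescence read-out; multi-concentration dosing so that potency and efficacy derive directly from the primary screen's curves.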
Assay [6] is described as follows: qHTS of pediatric cancer cell lines to identify multiple opportunities for drug repurposing: Primary screen for SK-N-SH cells (AID 1347098). Note: nearly all actives have a fitted effect of over 65% in size. Note: potency is the fitted concentration of half-maximal effect. The method in brief:
(§4)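 Cells (500-1,000/well) rested 5 h, then received compounds for 48 h; metabolically active cells were measured by CellTiter-Glo luminescence. Final concentrations spanned up to 46 µM (MIPE, 11-point) or 0.59 nM-46 µM (NPC, 8-point) in primary screens, 11-point in follow-ups.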

Assay [7] is described as follows: qHTS of pediatric cancer cell lines to identify multiple opportunities for drug repurposing: Primary screen for NB1643 cells (AID 1347099). Note: nearly all actives have a fitted effect of over 50% in size. Note: potency is the fitted concentration of half-maximal effect. The procedure, abridged: as §3
Assay [8] can be described thus: qHTS of pediatric cancer cell lines to identify multiple opportunities for drug repurposing: Primary screen for LAN-5 cells (AID 1347100). Note: potency is the fitted concentration of half-maximal effect. The method in brief:
as §2

The nature of assay [9]: qHTS of pediatric cancer cell lines to identify multiple opportunities for drug repurposing: Primary screen for Rh18 cells (AID 1347102). Note: nearly all actives have a fitted effect of over 65% in size. The procedure, abridged: as §2
Assay [10] can be described thus: qHTS of pediatric cancer cell lines to identify multiple opportunities for drug repurposing: Primary screen for OHS-50 cells (AID 1347103). Note: nearly all actives have a fitted effect of over 40% in size. Note: potency is the fitted concentration of half-maximal effect. The procedure, abridged:
as §4

Assay [11] can be described thus: qHTS of pediatric cancer cell lines to identify multiple opportunities for drug repurposing: Primary screen for NB-EBc1 cells (AID 1347095). Note: potency is the fitted concentration of half-maximal effect. The method in brief: as §3
A short description of assay [12]: qHTS of pediatric cancer cell lines to identify multiple opportunities for drug repurposing: Primary screen for BT-12 cells (AID 1347101). Note: nearly all actives have a fitted effect of over 25% in size. Note: potency is the fitted concentration of half-maximal effect. The method in brief: as §4
Assay [13] can be described thus: qHTS of pediatric cancer cell lines to identify multiple opportunities for drug repurposing: Primary screen for MG 63 (6-TG R) cells (AID 1347105). Note: nearly all actives have a fitted effect of over 50% in size. Note: potency is the fitted concentration of half-maximal effect. The procedure, abridged:
as §3

The nature of assay [14]: qHTS of pediatric cancer cell lines to identify multiple opportunities for drug repurposing: Primary screen for SJ-GBM2 cells (AID 1347091). Note: potency is the fitted concentration of half-maximal effect. The procedure, abridged:
as §1

A short description of assay [15]: qHTS of pediatric cancer cell lines to identify multiple opportunities for drug repurposing: Primary screen for A673 cells (AID 1347092). Note: nearly all actives have a fitted effect of over 45% in size. Note: potency is the fitted concentration of half-maximal effect. The method in brief: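 Luminescence from CellTiter-Glo, taken after 15 min at room temperature, served as the proxy for metabolically active cells following 48 h treatment. Both potency and efficacy were taken from curves fitted to the titration data.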

A short description of assay [16]: qHTS of pediatric cancer cell lines to identify multiple opportunities for drug repurposing: Primary screen for BT-37 cells (AID 1347094). Note: potency is the fitted concentration of half-maximal effect. The method in brief: as §3
Assay [17] can be described thus: qHTS of pediatric cancer cell lines to identify multiple opportunities for drug repurposing: Primary screen for RD cells (AID 1347104). Note: nearly all actives have a fitted effect of over 55% in size. Note: potency is the fitted concentration of half-maximal effect. The method in brief: as §3

SMILES strings stand for the structures. “And” between values parts separate entries of the source, which are not always exact repeats. Identical values can stand only once. Results filed as inconclusive are left out. The source made the active and inactive calls. Calls come from the whole dose curve; as a rule, active = well fitted curve in the direction sought with a large enough effect; inconclusive = small, poorly fitted or top-dose-only effect, or another doubt; inactive = no such curve, though single readings can be large; an effect the other way counts as inactive or inconclusive.

Turning to `COc1cc(C(C)=O)ccc1OCCCN1CCC(c2noc3cc(F)ccc23)CC1`, the Potency result in [1], in assay [2], in assay [3], in [4], in [5] and in [6] was “inactive” throughout. Further, the Potency entry in assay [7], in assay [8] and in assay [9] was “inactive” throughout. Moreover, the Potency in assay [10] was 21.7 µM (active) and 19.5 µM (active).

Turning to `CCN(CC)CCOc1ccc(Cc2ccccc2)cc1`, the Potency result in assay [1], in [2], in [3], in [11], in assay [4] and in assay [5] was “inactive” throughout. For the same molecule, the Potency result in assay [7], in [12], in assay [9] and in [13] was “inactive” each time.

Consider `C=C(c1ccc(C(=O)O)cc1)c1cc2c(cc1C)C(C)(C)CCC2(C)C`, for which the Potency result in assay [1], in assay [15], in [16], in [5], in [6] and in assay [7] was “inactive” in each case. The Potency entry in assay [8], in assay [12], in assay [9], in assay [17] and in assay [13] was “inactive” throughout. In addition, the Potency was 26.6 µM (active) in assay [14], 2.11 µM (active) in assay [3] and 3.89 µM (active) in assay [10].

On to `CC(C)[N+]1(C)[C@@H]2CC[C@H]1CC(OC(=O)C(CO)c1ccccc1)C2` (some centres undefined), for which the Potency result in [1], in [14], in [16], in assay [11], in [5] and in [8] was “inactive” in each case. For the same molecule, the Potency result in assay [12] and in assay [13] was “inactive” throughout. In addition, the figures for the Potency in [3], in assay [7] and in assay [17] were 9.35 µM (active), 11.8 µM (active) and 29.6 µM (active), respectively.

In the case of `CCCCC(CC)COC(=O)C(C#N)=C(c1ccccc1)c1ccccc1` (centres undefined), the Potency result in [1], in [2], in [16], in assay [11], in [4] and in assay [5] was “inactive” each time. The Potency entry in assay [9] was “inactive”. The Potency in assay [3] is 16.8 µM (active) and 7.43 µM (active); in [10], 13.8 µM (active) and 24.3 µM (active).

`Cc1ccc(C(=O)c2cc(O)c(O)c([N+](=O)[O-])c2)cc1`: the Potency result in [1], in [2], in [4], in assay [7], in assay [12] and in assay [9] was “inactive” each time. Moreover, the Potency entry in [17] and in assay [13] was “inactive” in each case. Also, the Potency in [3] was 23.7 µM (active) and 18.7 µM (active).

As for `CC(C)Oc1ccc2c(=O)c(-c3ccccc3)coc2c1`, the Potency result in assay [1], in assay [2], in assay [3], in assay [16], in assay [11] and in [4] was “inactive” in each case. Further, the Potency result in assay [5], in [7], in assay [8], in assay [9] and in [17] was “inactive” each time.

On to `CC(C)c1nc(CN(C)C(=O)N[C@H](C(=O)N[C@@H](Cc2ccccc2)C[C@H](O)[C@H](Cc2ccccc2)NC(=O)OCc2cncs2)C(C)C)cs1`, for which the Potency result in assay [1], in [2], in assay [16], in assay [4], in assay [5] and in assay [12] was “inactive” in each case. Also, the Potency entry in assay [17] is “inactive”. For the same molecule, the Potency in assay [3] was 10.5 µM (active); in assay [11] it was 23.7 µM (active).

In the case of `Nc1cc(C(Cl)=C(Cl)Cl)c(S(N)(=O)=O)cc1S(N)(=O)=O`, the Potency result in assay [1], in assay [2], in assay [15], in [3], in [16] and in [11] was “inactive” in each case. Further, the Potency result in assay [5], in assay [6], in [7], in assay [8], in [12] and in assay [9] was “inactive” throughout. In addition, the Potency result in assay [10] and in assay [17] was “inactive” throughout.

On to `Nc1nc(Cl)nc2c1ncn2[C@H]1C[C@H](O)[C@@H](CO)O1`, for which the Potency is 1.17 µM (active) in assay [1]; 7.43 µM (active) in assay [14]; 2.96 µM (active) in [15]; 18.7 µM (active) in assay [3]; 0.273 µM (active) in assay [16]; 1.05 µM (active) in [7]. Also, the Potency in [8] is 0.418 µM (active); in assay [13], 29.6 µM (active). For the same molecule, the Potency result in assay [5] and in assay [9] was “inactive” in each case.

As to `Cc1cccc(CN2CCN(C(c3ccccc3)c3ccc(Cl)cc3)CC2)c1` (centres undefined), the Potency entry in [1], in [14], in assay [4], in assay [8], in assay [9] and in assay [13] was “inactive” throughout. Moreover, the Potency is 18.7 µM (active) in assay [15]; 11.9 µM (active) and 18.7 µM (active) in assay [3].

With `Cc1cc(=O)oc2cc(O)ccc12`, the Potency result in [1], in [2], in assay [15], in assay [3], in [16] and in assay [11] was “inactive” each time. Further, the Potency entry in assay [4], in [5], in assay [7], in assay [8], in assay [12] and in assay [9] was “inactive” throughout. The Potency result in assay [10], in assay [17] and in [13] was “inactive” throughout.

Consider `Cc1c(C(=O)NN2CCCCC2)nn(-c2ccc(Cl)cc2Cl)c1-c1ccc(Cl)cc1`, for which the Potency entry in [1], in [2] and in assay [4] was “inactive” each time. Also, the Potency in assay [15] was 4.69 µM (active); in assay [3], 21.1 µM (active) and 7.43 µM (active); in assay [16], 3.85 µM (active); in assay [6], 27.3 µM (active) and 30.4 µM (active); in assay [8], 3.72 µM (active); in assay [12] it was 4.85 µM (active). Further, the Potency in assay [10] is 4.85 µM (active); in assay [17] it was 18.7 µM (active).

On to `Nc1ccc(S(N)(=O)=O)cc1`, for which the Potency entry in [1], in assay [2], in [15], in assay [3], in assay [16] and in [5] was “inactive” in each case. The Potency entry in assay [6], in assay [7], in [8], in [12], in [9] and in [10] was “inactive” in each case. The Potency result in [17] was “inactive”.

For the molecule `CC1(C)CCC(C)(C)c2cc(NC(=O)c3ccc(C(=O)O)cc3)ccc21`, the Potency result in assay [1], in assay [14], in assay [16], in assay [4], in assay [8] and in assay [12] was “inactive” throughout. Further, the Potency result in [9], in assay [17] and in assay [13] was “inactive” throughout. Further, the Potency in assay [3] was 1.87 µM (active).

`C[C@]12CCC(=O)C=C1CC[C@@H]1[C@H]2[C@@H](O)C[C@@]2(C)[C@H]1CC[C@]2(O)C(=O)CO`: the Potency result in assay [1], in [2], in assay [3], in [16], in assay [11] and in assay [4] was “inactive” throughout. For the same molecule, the Potency result in [5], in assay [8], in assay [12], in [9], in [10] and in assay [17] was “inactive” each time. In addition, in [13], the Potency entry was “inactive”.

Consider `CCOC(=O)C1=C[C@@H](OC(CC)CC)[C@H](NC(C)=O)[C@@H](N)C1`, for which the Potency result in assay [1], in assay [2], in [16], in assay [11], in assay [4] and in assay [5] was “inactive” in each case. Moreover, the Potency entry in assay [6], in [7], in assay [8], in [12], in assay [9] and in assay [10] was “inactive” in each case. Besides, the Potency result in [17] was “inactive”.

Regarding `Cc1cccc(C)c1OCC(=O)N[C@@H](Cc1ccccc1)[C@@H](O)C[C@H](Cc1ccccc1)NC(=O)[C@H](C(C)C)N1CCCNC1=O`, the Potency entry in [1], in assay [2], in [4], in [9] and in [13] was “inactive” in each case. Moreover, the Potency in assay [3] was 29.6 µM (active); in [7], 20.9 µM (active).

As to `COC1=C(OC)C(=O)C(CCCCCCCCCCO)=C(C)C1=O`, the Potency result in assay [1], in [14], in [3], in assay [16], in [5] and in assay [7] was “inactive” throughout. For the same molecule, the Potency entry in [13] is “inactive”.
